An excerpt weighted towards active compounds, which were near 12% of everything screened.
G9a block – G9a (human) methyltransferase inhibition. Q96KQ7. G9a H3K9 monomethylation, AlphaScreen, 2 h. Potency, µM (series often up to 102 µM), for the others: at the highest dose activity, negative = inhibition, actives largely listed as inhibitors. 350,000 tested, 8.8% active; note: % is set by controls: 0 for no effect and ±100 for the full control effect; nearly all actives have a fitted effect of over 75% in size
Target sequence (Q96KQ7 913-1193 limits assumed): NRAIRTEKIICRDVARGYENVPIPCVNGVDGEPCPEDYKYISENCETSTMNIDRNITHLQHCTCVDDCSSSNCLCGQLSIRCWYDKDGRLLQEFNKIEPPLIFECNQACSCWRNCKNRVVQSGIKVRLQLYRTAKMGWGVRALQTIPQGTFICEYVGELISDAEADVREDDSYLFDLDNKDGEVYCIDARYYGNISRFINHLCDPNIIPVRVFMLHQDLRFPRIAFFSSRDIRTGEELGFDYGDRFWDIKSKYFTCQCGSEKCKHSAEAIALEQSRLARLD
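G9a (20 nM) was preincubated 15 min with compound, then reacted 2 h at room temperature with 500 nM biotin-H3K9 peptide and 20 µM SAM. Monomethyl-H3K9 detected by AlphaScreen using anti-H3K9me1 antibody.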
BAZ2B inh – blocks human BAZ2B. Q9UIF8. AlphaScreen BAZ2B-H3K14Ac peptide displacement. Potency, µM (top dose mostly 114 µM), for inactives: at the highest dose activity change, negative = inhibition, usual class: inhibitors. 360,000 tested, 4.4% active; note: % is set by controls: 0 for no effect and ±100 for the full control effect; nearly all actives have a fitted effect of over 60% in size
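AlphaScreen displacement: compounds (up to 110uM) incubated 30 min at room temperature with a preformed 50 nM BAZ2B/50 nM biotinylated H3K14Ac peptide complex in PBS pH 7.4 with Tween-20. Donor and acceptor beads at 10 ug/mL final added, 20 min light-protected before reading.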
HP1b chromo inh – inhibitors of HP1-beta chromodomain binding to methylated histone tails; P83916; AlphaScreen HP1-beta / biotin-H3K9me3 peptide binding; Potency, µM (series often up to 114 µM), inactives show top-dose activity change, negative = inhibition, usual class: inhibitors; 390,000 tested, 0.56% active; note: nearly all actives have a fitted effect of over 70% in size
Target sequence (P83916 whole entry, looked up): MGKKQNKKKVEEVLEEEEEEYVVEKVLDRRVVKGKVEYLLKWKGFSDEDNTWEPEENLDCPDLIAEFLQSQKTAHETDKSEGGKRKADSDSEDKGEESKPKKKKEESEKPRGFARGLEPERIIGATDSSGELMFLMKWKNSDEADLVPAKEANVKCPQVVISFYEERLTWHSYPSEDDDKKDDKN
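HP1-beta protein (50 nM final) preincubated 30 min at room temperature with biotinylated H3(1-18)K9me3 peptide (50 nM) in PBS pH 7.4, 0.01% Tween-20, then compound added for 30 min. AlphaScreen streptavidin donor/nickel chelate acceptor beads (10 ug/mL final), 30 min dark, luminescence read.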
L3MBTL1 block – blocks human L3MBTL1; Q9Y468; AlphaScreen L3MBTL1–H3K9me1 peptide binding; Potency, µM (titrated, usually from 57.1 µM), for the others: at the highest dose activity, negative = inhibition, usual class: inhibitors; 230,000 tested, 0.66% active; AID 485360; note: % is set by controls: 0 for no effect and ±100 for the full control effect; nearly all actives have a fitted effect of over 60% in size
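AlphaScreen proximity signal between nickel-chelate acceptor and streptavidin donor beads (final 10 ug/mL) reports binding of 50 nM L3MBTL1 to 75 nM biotin-H3 K9me1 peptide; complex incubated with compounds 30 min at room temperature; cefsulodin titration as control.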
JMJD2A Tudor – blocks the human JMJD2A Tudor domain. AlphaScreen JMJD2A-Tudor / H3K4me3 peptide binding. Potency, µM (titrated, usually from 114 µM), for inactives: at the top dose activity change, negative = inhibition, usual class: inhibitors. 390,000 tested, 4.4% active; note: % is set by controls: 0 for no effect and ±100 for the full control effect; nearly all actives have a fitted effect of over 50% in size
Sfp inh – blocks B. subtilis Sfp PPTase activity. Potency, µM, for the others: largest response in the series, negative = inhibition, actives largely listed as inhibitors. Q9F4F7. AID 1490. Biochemical Sfp PPTase activity, qHTS. 310,000 tested, 3.5% active;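 note: the enzyme is Sfp with the accession as filed and its product quenches rhodamine fluorescence; 0% = enzyme reaction without inhibitor and -100% = no enzyme wells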
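Sfp 15 nM + cpd, 15 min RT; start w/ rhodamine-CoA 5 uM, BHQ-2-YbbR 12.5 uM (final); 50 mM Hepes pH 7.6, 10 mM MgCl2, 0.01% NP-40, 0.01% BSA; read 525/598 nm at 0 and 30 min.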
Starred values were filed as active, the others as inactive; u = inconclusive; x = no result given; ! = a repeat was not active; [ ] = dose if it differs, or a comment. Calls come from the whole dose curve; as a rule, active = well fitted curve in the direction sought with a large enough effect; inconclusive = small, poorly fitted or top-dose-only effect, or another doubt; inactive = no such curve, though single readings can be large; an effect the other way counts as inactive or inconclusive. Potency is the fitted concentration of half-maximal effect.

SMILES	G9a block	BAZ2B inh	HP1b chromo inh	L3MBTL1 block	JMJD2A Tudor	Sfp inh
CC[C@H]1CC2CN3CCc4c([nH]c5cc(OC)ccc45)[C@](C(=O)OC)(C2)[C@H]13	x	x	-27%	x	40µM*	x
CN1C(=O)COc2c(C(=O)N[C@@H]3CN4CCC3CC4)cc(Cl)cc21	x	x	x	x	x	-9%
COC(=O)CSc1nc2sc3c(c2c(=O)n1C1CCCCC1)CCN(C)C3	45µM*	-30%	x	x	x	56µM*
CCCCC(C#N)(Cn1cncn1)c1ccc(Cl)cc1 (centres undefined)	x	x	x	x	x	5%
O=C1NO[C@H]2[C@@H]1CN[C@@H]2C(=O)O	x	x	x	x	x	-2%
O=C1C=Cc2ccccc2C1=O	8.9µM*	40µM*	x	-25%	x	2.8µM*
C[C@H]1CC[C@@H]2[C@@H](C)[C@H]3C(CC4C5CC=C6CC(O[C@@H]7O[C@H](CO)C(O[C@@H]8O[C@@H](C)[C@H](O)[C@@H](O)[C@H]8O)[C@H](O)[C@H]7O[C@@H]7O[C@@H](C)[C@H](O)[C@@H](O)[C@H]7O)CC[C@]6(C)C5CC[C@@]43C)N2C1 (some centres undefined)	x	x	40%	x	-4%	8%
CN1C(=O)C(=Cc2ccc(SC3CCCCC3)o2)C(=O)N(C)C1=O	13µM*	56µM*	u	x	u	56µM*
C[C@@H]1O[C@@H](O[C@H]2CC[C@@H](O[C@H]3[C@H](O)C[C@H](c4ccc5c(c4O)C(=O)C4=C(C5=O)[C@@]5(O)C(=O)C[C@](C)(O[C@H]6CC[C@H](O[C@H]7C=CC(=O)[C@H](C)O7)[C@H](C)O6)C[C@@]5(O)C=C4)O[C@@H]3C)O[C@H]2C)C=CC1=O	x	x	x	x	x	5µM*
Cc1cccc(N2C(=O)NC(=O)/C(=C\c3cnc(-c4ccccc4)nc3)C2=O)c1	7.1µM*	-3%	11%	23%	u	u
CCOc1ccc(-n2c(O)c(N=Nc3c(C)n(C)n(-c4ccccc4)c3=O)c(=O)[nH]c2=O)cc1	-42%	14µM*	30%	25µM*	25µM*	45µM*
CN1C2CCC1CC(OC(=O)c1cccc(O)c1)C2 (centres undefined)	x	x	26%	x	-10%	x
C=CCSC1=N/C(=C\c2cc(OC)c3c(c2)OCO3)C(=O)S1	17%[59 µM]	x	38%	0%	u	18µM*
CN1CCc2nc(SCc3ccccc3Br)c(C#N)cc2C1	18µM*	-33%	40%	-10%	u	-23%
O=C(O)c1ccccc1-c1c2cc(Br)c(=O)cc-2oc2[c]([Hg])c(O)c(Br)cc12	0.89µM*	x	x	x	x	2µM*!
C=CCN1C(=O)NC(=O)/C(=C/c2cc3c4c(c2)CCCN4CCC3)C1=O	u	50µM*	20µM*	28µM*	u	u
O=C1NC(=S)N(Cc2ccco2)C(=O)/C1=C\c1cccs1	3.2µM*	x	x	x	x	20µM*
CCCCC/C=C\C/C=C\C/C=C\CCCCC(=O)NCCO	x	x	x	x	x	2%
Cc1c(C=C2C(=O)N(C)C(=O)N(C)C2=O)c(=O)n(-c2ccccc2)n1C	-5%[59 µM]	5%	39%	7%	-2%	22%
c1cncc(CNCCc2ccc3c(c2)OCO3)c1	x	-13%	46%	x	0%	-2%
CCN1C[C@]2(C)CC[C@H](OC)[C@]34C5C[C@@H]6CC[C@@](O)(C5C(=O)O6)C(C13)[C@@H](OC(=O)c1ccccc1)C24	x	x	x	x	x	9%
Nc1ncnc2c1ncn2[C@@H]1O[C@@H]2CO[P@](=O)(S)O[C@H]2[C@H]1O	9%[59 µM]	x	x	x	x	-4%
CCN1C(=O)C(=C/C=C/c2ccco2)C(=O)N(CC)C1=S	13µM*	45µM*	u	13µM*	50µM*	40µM*
Nc1ccc(N=Nc2ccccc2)cc1	45µM*	22µM*	u	-26%	45µM*	8%
